Compound activity from PubChem.
Compounds with a hit are over-represented: about 21% of the library has one in this group of screens.
Shiga inhibitor: A qHTS for Small Molecule Inhibitors of Shiga Toxin; Vero cells, Shiga toxin protein synthesis inhibition reporter; inhibition, % at 38.7 µM; hit rate 9.2% among 290,000; AID 2315, 2010; in the data active = inhibition mostly above about 28%, no sharp cut-off; inactive = mostly below about 43%; also: 0% is about no effect
HCMV inh: qHTS Assay for inhibitors of the human cytomegalovirus (HCMV); HFF cells, HCMV-luciferase reporter, 72 h; active compounds read low; activity change, negative = inhibition, % at 57.5 µM; hit rate 4.5% among 410,000; AID 1259415, 2018; in the data active = activity change below about -60%; inconclusive = no clear call, values can overlap the other calls; inactive = above about -39%; also: % is scaled to controls: 0 for no effect and ±100 for the full control effect
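Steps: HFFs plated, 16 h 37C; compounds added; HCMV-luciferase added to MOI 1 PFU/cell; 72 h 37C; OneGlo reagent, 5 min room temperature; luminescence read, normalized to controls.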
HCV inh: qHTS Assay for Inhibitors of Hepatitis C Virus (HCV) | AID 651820, 2012 | Potency, µM (doses to about 41.8 µM), without a hit: at the highest dose activity change, negative = inhibition, actives largely listed as inhibitors | Huh7.5.1 HCVcc-Cre infection, luciferase reporter, 44 h | hit rate 3.4% among 340,000; also: potency is read from the fitted curve at half-maximal effect; % is scaled to controls: 0 for no effect and ±100 for the full control effect
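Compounds are dispensed onto cells plated 4 h earlier at 1,000 per well, with HCVcc-Cre virus (about 0.5 moi) added next. Following 44 h of culture, luminescent signal is measured for 15 sec after 15 min with substrate at room temperature.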
Pf growth 96h: Primary qHTS for delayed death inhibitors of the malarial parasite plastid, 96 hour incubation. P. falciparum luciferase reporter growth, 96 h. Potency, µM (highest dose often 28.7 µM), for the others: top-dose activity change, negative = inhibition, actives largely listed as inhibitors. hit rate 6.9% among 320,000; also: potency is read from the fitted curve at half-maximal effect; % is scaled to controls: 0 for no effect and ±100 for the full control effect
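Readout is luminescence from an integrated firefly luciferase in P. falciparum. Red cells, 2% hematocrit and 0.05% parasitemia final, were cultured with compound through two parasite generations (96 hours) at 37 C, 5% CO2.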
CHX counter: Cycloheximide Counterscreen for Small Molecule Inhibitors of Shiga Toxin. cell reporter, cycloheximide protein synthesis inhibition counterscreen. max response, %. hit rate 12% among 300,000. AID 2314, 2010; in the data active = max response mostly above about 13%, no sharp cut-off; inactive = mostly below about 14%; also: read at 38.3 µM for the half of the compounds with a filed dose; 0% is about no effect
Pf growth 48h: Primary qHTS for delayed death inhibitors of the malarial parasite plastid, 48 hour incubation; Potency, µM (series often up to 28.7 µM), for inactives: top-dose activity change, negative = inhibition, hits mostly inhibitors; P. falciparum luciferase growth in erythrocytes, 48 h; hit rate 5.9% among 310,000; also: potency is read from the fitted curve at half-maximal effect; % is scaled to controls: 0 for no effect and ±100 for the full control effect
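Compounds are pin-transferred into medium, infected erythrocytes (2% hematocrit, 0.1% parasitemia final) are added, and plates sit one parasite generation at 37 C in 5% CO2. Detection reagent is then added and luminescence measured.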
Active calls of the source: *; i = inactive; ? = inconclusive; . = no result shown. Unless noted, calls follow the shape of the dose curve; as a rule, active = well fitted inhibition curve with a large enough effect; inconclusive = small, poorly fitted or top-dose-only effect, or another doubt; inactive = no such curve, though single readings can be large or run the other way.

SMILES	Shiga inhibitor	HCMV inh	HCV inh	Pf growth 96h	CHX counter	Pf growth 48h
CC(C(=O)N(C)C1CCCCC1)N1CCC(C(N)=O)CC1 (stereo not drawn)	3.6	-3.0	-5.6%	-2.5%	-3.9	9.9%
Cc1cccc(Nc2nnc(-c3ccc(C)c(S(=O)(=O)N4CCN(C)CC4)c3)c3ccccc23)c1	.	-69.4*	.	.	.	.
Cc1ccc(CNC(=O)CCS(=O)(=O)c2ccc3c(c2)NC(=O)CS3)cc1	-2.5	13.1	-11.5%	46.9%	-10.2	8.8%
CC(C)(C)NC(=O)C(C1CC1)n1c(-c2ccccc2)nc2ccccc21 (stereo not drawn)	.	-17.5	.	.	.	.
Cc1ccccc1C(=O)OCCCN=C1NS(=O)(=O)c2ccccc21	9.3	-8.3	-18.8%	-28.0%	-0.9	-6.4%
CCc1ccc(S(=O)(=O)N(C(C)=O)c2ccc3oc4c(c3c2)CCCC4)cc1	.	-91.6*	.	.	.	.
CCOC(=O)N1CCN(C(=O)C(NC(=O)c2ccc(C(C)(C)C)cc2)C(C)C)CC1 (stereo not drawn)	.	-61.7*	?	?	.	9.28µM*
CC(=O)Oc1cccc(C(=O)Nc2ccc3c(c2)C(=O)N(CC2CCCO2)C3=O)c1 (stereo not drawn)	-4.0	-11.0	-13.7%	4.3%	7.0	?
CCc1nc(Sc2nnnn2-c2ccccc2)c2c3c(sc2n1)CCCC3	-6.4	-16.8	?	?	1.1	11.7µM*
CCCCNC(=O)[C@@H]1CC=C[C@@H]2CCN(C3CC3)C(=O)[C@@H]21	.	1.7	15.6%	.	.	.
CCC(C(=O)OCC(=O)N1CCN(c2ccc(OC)cc2)CC1)c1ccccc1 (stereo not drawn)	.	-15.4	0.0%	-6.6%	.	?
CCOC(=O)C1CCCN(C(=O)Cn2ncc3c4ccccc4n(C)c3c2=O)C1 (stereo not drawn)	.	17.1	.	.	.	.
CCn1ccc2cc(S(=O)(=O)N3CCC(C(=O)NCCc4ccc(C)cc4)CC3)ccc21	.	-15.0	.	.	.	.
NC1=NC2(CCCCC2)N=C(Nc2ccc(F)cc2F)N1	-11.7	27.5	2.6%	3.7µM*	-1.9	?
CCCCC(=O)Nc1ccc(F)c(Cl)c1	28.8	-33.7	?	6.9%	16.1*	45.8%
COc1ccccc1NC(=O)c1cc(S(=O)(=O)NCc2ccccc2)ccc1F	-7.2	42.5	?	5.22µM*	-1.0	?
Cc1ccc(C(C)C)c(OCCN2CCc3ccccc3C2)c1	.	12.9	11.7%	48.3%	1.2	?
CCCc1cc(=O)[nH]c(SCC(=O)N2CCN(c3ccccc3OC)CC2)n1	.	-29.8	.	.	.	.
CC(=O)NC12CC3CC(C1)CC(C(=O)Nc1nc4c(C)cccc4s1)(C3)C2	12.9	47.8	.	?	6.0	-14.5%
CCc1ccc(S(=O)(=O)N(C(=O)Oc2ccccc2)c2ccc3oc(C)c(C(=O)OC)c3c2)cc1	.	-70.9*	.	.	.	.
Cc1nn2c(-c3ccccc3)ccnc2c1-c1ccccc1	94.4*	44.0	?	-11.2%	48.7*	.
O=C(NCCCN1CCOCC1)/C(=C/c1ccc(-c2cccc([N+](=O)[O-])c2)o1)NC(=O)c1ccccc1	.	18.2	.	.	.	.
CN(C)C(=O)Nc1ccccc1CC[N+](=O)[O-]	-2.1	-1.0	9.7%	17.4%	7.4	-5.5%
N#Cc1ccc(NCC(=O)Nc2ccc(S(=O)(=O)N3CCCCC3)cc2)cc1	.	-6.2	-15.4%	?	.	9.28µM*
CC(=O)N1CCN2C(=O)C1CCCC(=O)c1cc(C(C)C)ccc12 (stereo not drawn)	14.5	-67.4*	19.9%	0.1%	-1.9	-2.0%
SMILES	Shiga inhibitor	HCMV inh	HCV inh	Pf growth 96h	CHX counter	Pf growth 48h
Cc1ccc(S(=O)(=O)N[C@@H](CCCCN)C(=O)CCl)cc1	.	17.5	?	12µM*	.	?
Cc1ccc(CNC(=O)CCCCn2c(=O)c3ccccc3n(Cc3ccc(C)cc3)c2=O)cc1	.	15.4	.	.	.	.
Cc1cc(C)c2c(CN3CCN(CCO)CC3)cc(=O)oc2c1	57.2*	7.2	-18.9%	7.5%	72.0*	?
OC(CNC1CCCC1)COc1ccc(Cl)cc1 (stereo not drawn)	-6.5	16.4	?	-52.6%	-2.4	14.7µM*
O=C(CSc1nc2ccccc2s1)NC1CCCC1	32.2	15.7	-5.6%	4.1%	6.8	14.7%
O=C(Nc1ccc(Cl)cn1)C1CCCN(c2ncnc3c2nc2n3CCCCC2)C1 (stereo not drawn)	-1.8	-23.4	?	?	11.5	0.0%
COc1ccc(N2CCN(C(=O)c3cc4c(-c5cccc(OC)c5)nn(C)c4s3)CC2)cc1	2.5	-24.1	6.31µM*	-6.4%	-1.4	?
CN(C)C(=O)c1cnc(-c2ccccc2)nc1-c1ccccc1	-2.4	-62.2*	-8.8%	-27.9%	-2.9	-12.3%
COc1ccc(OC)c(NC(=O)CCN2CCN(CCO)CC2)c1	-3.3	30.5	11.1%	2.6%	-2.4	-4.5%
Cc1ccc(NC(=O)Cn2c(=O)n(-c3ccccc3)c(=O)c3ccc(C(=O)NCc4ccc5c(c4)OCO5)cc32)c(C)c1	.	-19.7	.	.	.	.
Cc1cccc(-c2nc3ccccc3c(=O)n2N)c1	-5.6	2.2	5.1%	19.9%	1.1	34.9%
CCOc1ccc(CN(C(=O)c2cc(=O)c3cc(Cl)ccc3o2)C2CCS(=O)(=O)C2)cc1 (stereo not drawn)	.	25.4	.	.	.	.
O=C(c1ccco1)N1CCCC(Nc2ccc3c(c2)OCCO3)C1 (stereo not drawn)	85.0*	75.0	-1.5%	-21.6%	43.2*	89.7%
COc1ccccc1NC(=O)N(CCCN1CCOCC1)Cc1cc2cc3c(cc2[nH]c1=O)OCO3	1.3	-8.9	7.3%	8.28µM*	0.9	-14.3%
O=C(Nc1nc(-c2ccc(Br)cc2)cs1)c1cccnc1	-8.6	-63.6*	-29.9%	15.2%	-2.6	5.7%
CSc1ccc(NC(=O)NCCN2CCc3ccccc3C2)cc1	12.4	38.0	-18.7%	31.2%	16.2*	7.2%
Cc1ccc(Cl)cc1NC(=O)COC(=O)C12CC3CC(CC(C3)C1)C2	35.9	-18.6	-19.5%	7.38µM*	-2.7	3.7µM*
CCOC(=O)Cc1csc(NC(=O)c2cccs2)n1	29.7	36.7	6.5%	.	23.9*	30.4%
O=C(Cn1cnc2c(NC(=O)OCc3ccccc3)ncnc21)NCc1ccccn1	.	19.9	54.6%	?	.	32.9%
COc1ccc(Nc2ccc(S(=O)(=O)N3CCCCC3)cc2[N+](=O)[O-])cc1OC	-4.9	?	?	13.1µM*	-2.7	?
CC(C)N=C1NN=C(c2ccc(Cl)c(Cl)c2)CS1	102.3*	86.3	?	-47.2%	38.4*	-63.6%
Oc1ccc2ccccc2c1CN1CCN(C/C=C/c2ccccc2)CC1	-3.9	-23.7	-14.2%	9.28µM*	1.5	?
CC(=O)c1ccc(NS(=O)(=O)c2ccc3c(c2)CCC(=O)N3)cc1	.	-3.9	0.1%	?	.	-21.0%
Nc1nonc1-n1nnc(C(=O)N/N=C/c2ccc(OCc3ccccc3F)cc2)c1CNc1ccccc1	17.9	?	-17.8%	-22.8%	16.8*	1.4%
